Source: PubChem BioAssay

System: Wnt5a (protein binding on small-molecule microarray)
Test: Wnt5a binders on small-molecule microarray, primary screen, biophysical, 635/667 nm fluorescence (AID 1142);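 further: fluorescence read at 667 nm with signal to noise per printed feature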
Details: 635 nm fluorescence, higher = more signal

Row | SMILES | composite z-score
1 | O=C1C2C=CC(C(O)C=Cc3ccc([N+](=O)[O-])cc3)N(Nc3ccccc3)C2C(=O)N1c1ccccc1 (stereo not given) | 0.264
2 | CC(=O)NCCCC[C@@H]1NC(=O)[C@H]2C[C@@H](C(=O)NCCCCCNC(=O)CS)[C@@H](c3cccc(OCCO)c3)N2C1=O | -0.0417
3 | C=C[C@H](C)[C@H](OC(=O)Nc1ccc(OC)cc1)c1ccc(OCCO)cc1 | -0.423
4 | CCOC(=O)C[C@H]1[C@H](OC(=O)c2ccc(C(=O)c3ccccc3)cc2)[C@@H](NC(=O)CC(C)C)c2cc(OCCCO)ccc2N1C(=O)Cc1ccc(OC)cc1 | 0.11
5 | Cc1ccccc1C(O)C1C=CC2C(=O)NC(=O)C2N1Nc1ccc(Cl)cc1Cl (stereo not given) | -0.0864
6 | COc1cc2c(cc1O)C(c1ccc(CN3CCCC3)cc1)N(C)CC2 (stereo not given) | -0.0821
7 | COc1ccc([Si](C)(C)[C@@H]2[C@@H](CCn3cc([C@H](O)c4ccccc4)nn3)O[C@]3(C(=O)N(Cc4cccc(N5C(=O)c6cccc7cccc5c67)c4)c4ccccc43)[C@H]2C)cc1 | -0.537
8 | CC(C)(C)OC(=O)CC[C@]1(C(=O)N2CCCCC2)COC(c2ccc(OCCCO)cc2)=N1 | 0.784
9 | COCCOC(=O)N1C(=O)[C@@]2(c3cc(C#CC4=CCCCC4)ccc31)[C@H](c1ccc(O)cc1)N1[C@H](c3ccccc3)[C@H](c3ccccc3)OC(=O)[C@H]1[C@@H]2C(=O)NC[C@H](O)c1ccccc1 | 0.259
10 | CN(C)CCCCCCNC(=O)[C@@H]1C[C@@H]2C(=O)N[C@@H](CCCCN)C(=O)N2[C@@H]1c1ccc(O)cc1 | 1.95
11 | Cc1ccc(N2C(=O)c3ccccc3[C@](C)(C(=O)NCc3ccccc3)[C@@H]2c2ccc(CO)cc2)nc1 | 0.135
12 | C=C[C@@H](C)[C@@H](OC(=O)Nc1ccc(SC)cc1)c1ccc(OCCO)cc1 | 0.382
13 | C=C(/C(=C/C[C@@H](OC(=O)c1ccncc1)c1cccc(OCCO)c1)c1cnc2ccccc2c1)C(C)C | 0.782
14 | O=c1cccc(-c2ccco2)o1 | 0.302
15 | O=C1C2C=CC(C(O)c3cc(C(F)(F)F)cc(C(F)(F)F)c3)N(Nc3ccccc3F)C2C(=O)N1c1ccccc1 (stereo not given) | 0.17
16 | O=C(N1CCOCC1)[C@@]1(CCS(=O)(=O)c2ccccc2)N=C(c2ccc(OCCCO)cc2)O[C@H]1c1ccccc1 | 0.465
17 | COCCCNC(=O)[C@@]1(Sc2ccc(C)cc2)CC(=O)N(C(C)C)[C@@H]1c1ccc(CO)cc1I | -0.0469
18 | C=C(C)[C@@H]1CC=C(C(O)C2C=CC3C(=O)N(c4ccccc4)C(=O)C3N2Nc2ccc(C#N)cc2)CC1 (stereo not given in full) | 0.335
19 | C=C(COC)/C(=C/C[C@@H](OC(=O)c1ccncc1)c1ccccc1OCCO)c1cc(C(=O)OC)ccc1OC | -0.146
20 | CC(C)C[C@@H]1NC(=O)[C@@H]2C[C@H](C(=O)NCCCCCC[N+](C)(C)C)[C@H](c3cccc(OCCO)c3)N2C1=O | -0.391
21 | O=C1C2C=CC(C(O)c3ccco3)N(Nc3ccccc3)C2C(=O)N1c1ccccc1 (stereo not given) | -0.476
22 | CCOC(=O)C[C@H]1[C@H](OC(=O)c2ccc(-c3ccccc3)cc2)[C@@H](NC(=O)Cc2ccc(OC)cc2)c2cc(OCCCO)ccc2N1C(=O)Cc1ccc(OC)cc1 | -0.0129
23 | CCOC(=O)C1=CC[C@@H](c2ccccc2)N(S(=O)(=O)c2ccc(C)cc2)[C@H]1c1cccc(OC)c1 | -0.134
24 | CN1C=C(C(=O)OCCS(C)(=O)=O)C(C(=O)OCCS(C)(=O)=O)=CC(c2ccc(CO)cc2)=CC1c1cccs1 (stereo not given) | 0.0466
25 | COC(=O)C(CC#Cc1ccc2c(c1)[C@]1(C(=O)N2)[C@H](c2ccc(OCCO)cc2)N2[C@H](c3ccccc3)[C@H](c3ccccc3)OC(=O)[C@H]2[C@@H]1C(=O)N1CCN(c2ncccn2)CC1)C(=O)OC | 0.419
